Assay results published in PubChem BioAssay (NCI).
Where “and” joins values, the source holds several entries; their conditions need not be identical. Equal values may be shown once. About 79,000 compounds went through this panel and 15% of them were active in at least one assay; those are over-represented in the sample as a whole. Where a structure was tested more than once in an assay, its records may differ in their call. Calls of active or inactive are those of the source. No stated cut-off is given here; in the data, active means growth inhibition above about 70%; inactive means the rest.

Assay: NCI Yeast Anticancer Drug Screen. Data for the mec2-1 strain (AID 157)
Conditions: S. cerevisiae mec2-1 strain, at 5.0 µM (retest, dose inferred, filed as 0.5), stronger effect = higher value
Outline: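 Each compound was tested on mec2-1 yeast, a strain altered in DNA damage repair or cell cycle control. Growth inhibition is reported relative to vehicle.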

**Q.** With COc1ccc(/C=C2\CCc3ccccc3C2=O)cc1OC as the compound, how does the growth inhibition read?
**A.** Its growth inhibition is -11% (inactive).

**Q.** With CC(C)c1ccc(O)c(=O)cc1 as the compound, how does the growth inhibition read?
**A.** Its growth inhibition is 2% (inactive) and -1% (inactive).

**Q.** For O=Cc1ccccc1B(O)O, which growth inhibition is on record?
**A.** Its growth inhibition is -25% (inactive).

**Q.** With OCC(O)C(O)C(O)C(O)c1nc2ccccc2[nH]1 (centres undefined) as the compound, how does the growth inhibition read?
**A.** The growth inhibition was -17% (inactive) and -20% (inactive).

**Q.** For CC(=O)CC[N+](C)(C)C, which growth inhibition is on record?
**A.** Its growth inhibition is 22% (inactive).

**Q.** With O=C(O)[C@H]1[C@@H](C2CCCCC2)O[C@@H](C2CCCCC2)O[C@H]1C(F)(F)F as the compound, how does the growth inhibition read?
**A.** The growth inhibition was -19% (inactive).

**Q.** For CN(NC(=O)/C(=C/C=C/c1ccccc1)NC(=O)c1ccccc1)C1=C(Cl)C(=O)[N+](c2ccccc2)=CC1, which growth inhibition is on record?
**A.** Its growth inhibition is -12% (inactive).

**Q.** Which growth inhibition does the source give for CCCCOc1ccc(Nc2c3ccccc3nc3ccccc23)cc1 here?
**A.** The growth inhibition was 12% (inactive).

**Q.** Which growth inhibition does the source give for N#C/C(=C1C=C/C(=N\O)C(Cl)=C\1)c1ccccc1 here?
**A.** The growth inhibition was -11% (inactive).

**Q.** Which growth inhibition does the source give for COc1cccc2c1C(=O)c1c(O)c3c(c(O)c1C2=O)CC(O)(C(=O)CO)CC3OC1CC(N)C(O)C(C)O1 (centres undefined) here?
**A.** Its growth inhibition is 7% (inactive) and 6% (inactive) and 14% (inactive).

**Q.** For COc1ccc(C(=O)OCCc2ccccc2)cc1, which growth inhibition is on record?
**A.** The growth inhibition was -28% (inactive).

**Q.** Which growth inhibition does the source give for Cc1c2ccncc2c(C)c2c1oc1ccccc12 here?
**A.** Its growth inhibition is 29% (inactive).

**Q.** For CCCC#CCOC(=O)c1cc([N+](=O)[O-])cc([N+](=O)[O-])c1, which growth inhibition is on record?
**A.** Its growth inhibition is 99% (active).

**Q.** Which growth inhibition does the source give for Nc1nc(Nc2ccccc2)nc(Nc2ccccc2)n1 here?
**A.** Its growth inhibition is -2% (inactive).

**Q.** With COc1ccc(/C=C2\S/C(=N/Nc3nc(-c4ccccc4)cs3)NC2=O)cc1OC as the compound, how does the growth inhibition read?
**A.** The growth inhibition was -8% (inactive).

**Q.** For CCCCCCCCCCCC[N+](C)(C)Cc1ccccc1 (tested in a mixture with another compound), which growth inhibition is on record?
**A.** Its growth inhibition is 79% (active) and 55% (inactive) and 44% (inactive).

**Q.** Which growth inhibition does the source give for CC(O)CN1C(=O)c2cccc3cc([N+](=O)[O-])cc(c23)C1=O (centres undefined) here?
**A.** The growth inhibition was -16% (inactive).

**Q.** For Cc1cc(SC#N)ccc1O, which growth inhibition is on record?
**A.** The growth inhibition was -1% (inactive) and -7% (inactive) and -6% (inactive).

**Q.** Which growth inhibition does the source give for Cn1c(COc2ccc(/C=N/NC(=O)CCC(=O)N/N=C/c3ccc(OCc4c[n+]5ccccc5n4C)cc3)cc2)c[n+]2ccccc12 here?
**A.** The growth inhibition was -10% (inactive).

**Q.** With COC1=C(N=[N+]=[N-])C(=O)c2ncccc2C1=O as the compound, how does the growth inhibition read?
**A.** The growth inhibition was 38% (inactive).

**Q.** Which growth inhibition does the source give for CCN(CC)c1ccc(N=Nc2cc(S(=O)(=O)O)ccc2O)c(O)c1 here?
**A.** Its growth inhibition is 55% (inactive).

**Q.** For O=C1C(C(O)(C(F)(F)F)C(F)(F)F)CCC1C(O)(C(F)(F)F)C(F)(F)F (centres undefined), which growth inhibition is on record?
**A.** Its growth inhibition is 9% (inactive).

**Q.** Which growth inhibition does the source give for COc1nc(N)c(N=CC(OC(C)=O)C(OC(C)=O)C(COC(C)=O)OC(C)=O)c(=O)n1C (centres undefined) here?
**A.** The growth inhibition was 24% (inactive) and -10% (inactive) and 7% (inactive).

**Q.** Which growth inhibition does the source give for CN(C)CCNC(=O)c1cccc2nc3c(ccc4ccccc43)nc12 here?
**A.** The growth inhibition was 5% (inactive).

**Q.** With O=S(=O)(CCC[C@H]1[C@@H](CCOCc2ccccc2)C2CCCN1O2)c1ccccc1 (some centres undefined) as the compound, how does the growth inhibition read?
**A.** The growth inhibition was -9% (inactive).

**Q.** With CCC(C)/C(C)=N/NC(N)=O (centres undefined) as the compound, how does the growth inhibition read?
**A.** The growth inhibition was -3% (inactive).

**Q.** For Nc1c([N+](=O)[O-])cc2c3c(cccc13)CC2, which growth inhibition is on record?
**A.** The growth inhibition was 2% (inactive).

**Q.** With CC1=Cc2ccc(C)cc2C(=O)C1=O as the compound, how does the growth inhibition read?
**A.** Its growth inhibition is -7% (inactive).

**Q.** With C=Cc1c(C)c(O)cc2c1-c1ccc(O)c(C)c1CC2 as the compound, how does the growth inhibition read?
**A.** Its growth inhibition is 22% (inactive).

**Q.** Which growth inhibition does the source give for NCC(O)CSCc1ccc(Cl)cc1 (centres undefined) here?
**A.** The growth inhibition was -14% (inactive).

**Q.** With C[n+]1c(-c2ccc(NC(=O)c3ccc(C(=O)Nc4ccc(-c5cn6ccccc6[n+]5C)cc4)cc3)cc2)cn2ccccc21 as the compound, how does the growth inhibition read?
**A.** Its growth inhibition is 5% (inactive).

**Q.** Which growth inhibition does the source give for Nc1ccccc1SSc1ccccc1N here?
**A.** The growth inhibition was 80% (active) and 18% (inactive) and 29% (inactive).

**Q.** With CCCCCCCCCCCC[N+](C)(C)C as the compound, how does the growth inhibition read?
**A.** The growth inhibition was -3% (inactive) and 0% (inactive) and 22% (inactive).

**Q.** With CNC(=O)OCc1c(COC(=O)NC)c(C)n(-c2ccc(Cl)c(Cl)c2)c1C as the compound, how does the growth inhibition read?
**A.** The growth inhibition was 23% (inactive).

**Q.** Which growth inhibition does the source give for [O-]c1c2cc(-[n+]3c(-c4ccccc4)cc(-c4ccccc4)cc3-c3ccccc3)cc1COCCOCCOCCOCCOC2 here?
**A.** The growth inhibition was -7% (inactive).

**Q.** With C[Si](C)(C)Cc1ccccc1C(=O)O as the compound, how does the growth inhibition read?
**A.** The growth inhibition was 8% (inactive).

Same assay, conditions: S. cerevisiae mec2-1 strain, at 11.0 µM, stronger effect = higher value

**Q.** For COc1ccc(/C=C2\CCc3ccccc3C2=O)cc1OC, which growth inhibition is on record?
**A.** The growth inhibition was -22% (inactive).

**Q.** For O=Cc1ccccc1B(O)O, which growth inhibition is on record?
**A.** Its growth inhibition is 97% (active).

**Q.** With CC(=O)CC[N+](C)(C)C as the compound, how does the growth inhibition read?
**A.** The growth inhibition was -1% (inactive).

**Q.** Which growth inhibition does the source give for O=C(O)[C@H]1[C@@H](C2CCCCC2)O[C@@H](C2CCCCC2)O[C@H]1C(F)(F)F here?
**A.** Its growth inhibition is 1% (inactive).

**Q.** For CN(NC(=O)/C(=C/C=C/c1ccccc1)NC(=O)c1ccccc1)C1=C(Cl)C(=O)[N+](c2ccccc2)=CC1, which growth inhibition is on record?
**A.** The growth inhibition was 16% (inactive).

**Q.** With CCCCOc1ccc(Nc2c3ccccc3nc3ccccc23)cc1 as the compound, how does the growth inhibition read?
**A.** Its growth inhibition is 68% (inactive).

**Q.** With N#C/C(=C1C=C/C(=N\O)C(Cl)=C\1)c1ccccc1 as the compound, how does the growth inhibition read?
**A.** Its growth inhibition is 2% (inactive).

**Q.** With COc1ccc(C(=O)OCCc2ccccc2)cc1 as the compound, how does the growth inhibition read?
**A.** The growth inhibition was -4% (inactive).

**Q.** For Cc1c2ccncc2c(C)c2c1oc1ccccc12, which growth inhibition is on record?
**A.** The growth inhibition was 17% (inactive).

**Q.** Which growth inhibition does the source give for CCCC#CCOC(=O)c1cc([N+](=O)[O-])cc([N+](=O)[O-])c1 here?
**A.** The growth inhibition was 99% (active).

**Q.** For Nc1nc(Nc2ccccc2)nc(Nc2ccccc2)n1, which growth inhibition is on record?
**A.** Its growth inhibition is -1% (inactive).

**Q.** For COc1ccc(/C=C2\S/C(=N/Nc3nc(-c4ccccc4)cs3)NC2=O)cc1OC, which growth inhibition is on record?
**A.** The growth inhibition was 96% (active).

**Q.** With CC(O)CN1C(=O)c2cccc3cc([N+](=O)[O-])cc(c23)C1=O (centres undefined) as the compound, how does the growth inhibition read?
**A.** The growth inhibition was 2% (inactive).

**Q.** Which growth inhibition does the source give for Cn1c(COc2ccc(/C=N/NC(=O)CCC(=O)N/N=C/c3ccc(OCc4c[n+]5ccccc5n4C)cc3)cc2)c[n+]2ccccc12 here?
**A.** Its growth inhibition is 0% (inactive).

**Q.** With COC1=C(N=[N+]=[N-])C(=O)c2ncccc2C1=O as the compound, how does the growth inhibition read?
**A.** The growth inhibition was 68% (inactive).

**Q.** Which growth inhibition does the source give for CCN(CC)c1ccc(N=Nc2cc(S(=O)(=O)O)ccc2O)c(O)c1 here?
**A.** The growth inhibition was -19% (inactive).

**Q.** Which growth inhibition does the source give for O=C1C(C(O)(C(F)(F)F)C(F)(F)F)CCC1C(O)(C(F)(F)F)C(F)(F)F (centres undefined) here?
**A.** The growth inhibition was 10% (inactive).

**Q.** For CN(C)CCNC(=O)c1cccc2nc3c(ccc4ccccc43)nc12, which growth inhibition is on record?
**A.** Its growth inhibition is 10% (inactive).

**Q.** Which growth inhibition does the source give for O=S(=O)(CCC[C@H]1[C@@H](CCOCc2ccccc2)C2CCCN1O2)c1ccccc1 (some centres undefined) here?
**A.** Its growth inhibition is 5% (inactive).

**Q.** With CCC(C)/C(C)=N/NC(N)=O (centres undefined) as the compound, how does the growth inhibition read?
**A.** Its growth inhibition is -1% (inactive).

**Q.** Which growth inhibition does the source give for Nc1c([N+](=O)[O-])cc2c3c(cccc13)CC2 here?
**A.** The growth inhibition was 13% (inactive).

**Q.** Which growth inhibition does the source give for CC1=Cc2ccc(C)cc2C(=O)C1=O here?
**A.** Its growth inhibition is 42% (inactive).

**Q.** With C=Cc1c(C)c(O)cc2c1-c1ccc(O)c(C)c1CC2 as the compound, how does the growth inhibition read?
**A.** Its growth inhibition is -7% (inactive).

**Q.** Which growth inhibition does the source give for NCC(O)CSCc1ccc(Cl)cc1 (centres undefined) here?
**A.** The growth inhibition was -2% (inactive).

**Q.** With C[n+]1c(-c2ccc(NC(=O)c3ccc(C(=O)Nc4ccc(-c5cn6ccccc6[n+]5C)cc4)cc3)cc2)cn2ccccc21 as the compound, how does the growth inhibition read?
**A.** Its growth inhibition is 30% (inactive).

**Q.** For CNC(=O)OCc1c(COC(=O)NC)c(C)n(-c2ccc(Cl)c(Cl)c2)c1C, which growth inhibition is on record?
**A.** The growth inhibition was -26% (inactive).

**Q.** For [O-]c1c2cc(-[n+]3c(-c4ccccc4)cc(-c4ccccc4)cc3-c3ccccc3)cc1COCCOCCOCCOCCOC2, which growth inhibition is on record?
**A.** The growth inhibition was -2% (inactive).

**Q.** Which growth inhibition does the source give for C[Si](C)(C)Cc1ccccc1C(=O)O here?
**A.** The growth inhibition was 8% (inactive).
